Measured values: ChEMBL document CHEMBL1201862, “PubChem BioAssay data set” (2004)
In all, about 350,000 compounds went through this assay and about 700 (0.2%) were called active. No cut-off for these calls is given here. This excerpt belongs to a sample that is enriched for actives.

Target: RecQ-like DNA helicase BLM (Homo sapiens) (UniProt P54132)
Experiment: qHTS Assay for Inhibitors of Bloom's syndrome helicase (BLM).
Assay type: functional

Sequence of RecQ-like DNA helicase BLM (Homo sapiens) (P54132 whole entry): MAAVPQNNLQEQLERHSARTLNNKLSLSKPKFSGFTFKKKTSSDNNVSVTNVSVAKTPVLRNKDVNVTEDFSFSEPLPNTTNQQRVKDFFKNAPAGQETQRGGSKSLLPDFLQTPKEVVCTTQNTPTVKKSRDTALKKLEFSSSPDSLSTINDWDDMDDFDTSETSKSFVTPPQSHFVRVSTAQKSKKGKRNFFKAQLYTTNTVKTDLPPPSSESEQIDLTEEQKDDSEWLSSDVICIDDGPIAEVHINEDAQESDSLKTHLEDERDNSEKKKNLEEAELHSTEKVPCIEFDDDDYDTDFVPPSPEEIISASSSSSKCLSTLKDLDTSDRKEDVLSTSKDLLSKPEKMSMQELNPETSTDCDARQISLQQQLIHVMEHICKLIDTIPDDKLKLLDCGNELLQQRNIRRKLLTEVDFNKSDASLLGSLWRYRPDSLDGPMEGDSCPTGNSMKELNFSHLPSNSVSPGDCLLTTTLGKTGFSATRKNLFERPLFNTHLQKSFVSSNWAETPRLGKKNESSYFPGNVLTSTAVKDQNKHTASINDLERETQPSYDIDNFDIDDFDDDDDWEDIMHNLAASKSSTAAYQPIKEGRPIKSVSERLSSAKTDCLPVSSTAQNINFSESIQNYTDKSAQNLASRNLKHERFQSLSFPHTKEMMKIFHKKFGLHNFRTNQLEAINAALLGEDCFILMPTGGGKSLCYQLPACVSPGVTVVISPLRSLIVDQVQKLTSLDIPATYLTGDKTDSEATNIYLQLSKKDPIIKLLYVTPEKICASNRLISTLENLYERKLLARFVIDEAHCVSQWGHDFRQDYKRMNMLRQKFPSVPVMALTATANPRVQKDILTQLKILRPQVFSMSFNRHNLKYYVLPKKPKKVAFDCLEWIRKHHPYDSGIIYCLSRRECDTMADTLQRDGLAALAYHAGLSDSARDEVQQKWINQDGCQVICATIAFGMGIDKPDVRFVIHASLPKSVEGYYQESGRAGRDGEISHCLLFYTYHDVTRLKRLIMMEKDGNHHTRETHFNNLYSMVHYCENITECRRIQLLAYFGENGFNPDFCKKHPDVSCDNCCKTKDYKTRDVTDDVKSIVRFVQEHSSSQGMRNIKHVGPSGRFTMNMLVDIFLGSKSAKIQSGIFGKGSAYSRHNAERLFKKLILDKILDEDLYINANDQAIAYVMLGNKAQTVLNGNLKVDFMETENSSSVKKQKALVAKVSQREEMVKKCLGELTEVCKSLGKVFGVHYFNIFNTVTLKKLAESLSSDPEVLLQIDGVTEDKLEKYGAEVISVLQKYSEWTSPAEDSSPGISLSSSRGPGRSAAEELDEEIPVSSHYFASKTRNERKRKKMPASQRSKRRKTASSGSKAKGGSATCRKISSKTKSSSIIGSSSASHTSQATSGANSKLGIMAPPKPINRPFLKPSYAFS

Row | Structure (SMILES) | Potency
1 | N[C@H](Cc1ccc(O)c(O)c1)C(=O)O | 28.2 µM (active)
